Assay outcomes as filed in PubChem.
A selection: hits, their analogues and other compounds. The true share with any hit is near 2.4%.
D2 antagonist: antagonizes the human D2 dopamine receptor; P14416; HEK293 TREx D2 cells, calcium flux, dopamine EC80; inhibition, % at 10 µM; 340,000 tested, 2% active; in the data active = inhibition above about 30%; inactive = below that, where a call was filed; note: 0% is about no effect
Target sequence (P14416 whole entry, looked up): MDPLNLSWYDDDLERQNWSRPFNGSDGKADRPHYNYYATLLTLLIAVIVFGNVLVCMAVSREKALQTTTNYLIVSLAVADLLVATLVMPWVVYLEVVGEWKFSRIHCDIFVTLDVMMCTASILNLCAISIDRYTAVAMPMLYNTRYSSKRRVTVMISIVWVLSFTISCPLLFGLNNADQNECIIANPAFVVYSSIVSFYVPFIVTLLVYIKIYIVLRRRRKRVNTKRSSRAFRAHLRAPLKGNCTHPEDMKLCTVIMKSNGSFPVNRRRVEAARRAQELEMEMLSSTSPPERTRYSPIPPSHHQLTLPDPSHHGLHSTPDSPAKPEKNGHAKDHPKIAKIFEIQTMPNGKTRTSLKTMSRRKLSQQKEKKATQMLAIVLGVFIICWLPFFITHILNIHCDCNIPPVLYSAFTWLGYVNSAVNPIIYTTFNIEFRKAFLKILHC
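Inhibition of EC80 dopamine-driven calcium flux, recorded kinetically, defines activity here; cells are a tetracycline-induced HEK293 T-REx line expressing force-coupled D2.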
D2 ag-1: agonists of human D2 dopamine receptor; P14416; HEK293 T-REx D2 cells, calcium flux agonist mode; activation, % at 2 µM; 340,000 tested, 0.53% active; AID 485358;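 active = activation over 3 SD above normal in the single-dose calcium agonist read, cut at about 30% in these data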; note: 0% is about no effect
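Tetracycline-induced HEK293 Trex cells with D2 receptor force-coupled to calcium signaling, plated overnight at 30 C and loaded with no-wash calcium dye. Calcium flux read kinetically for 180 s after compound addition; responses flag agonists.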
D2 ag-2: agonists of human D2 dopamine receptor (beta-arrestin); P14416; DiscoveRx PathHunter D2 beta-arrestin, luminescence, 90 min; 100% = 57 uM dopamine signal; activation, % (concentration not given with the values); 360,000 tested, 0.084% active; AID 624465; in the data active = activation above about 40%
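DiscoveRx PathHunter D2 beta-arrestin cells (2,100/well) attached overnight, then compound-stimulated 90 min at 37 C in HBSS/10 mM HEPES/0.1% Tween-20 buffer; beta-galactosidase complementation read by luminescence after 1 h at ambient temperature. Dopamine 57 uM final (EC100) as control.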
D2 PAM-1: positive allosteric modulators of human D2 dopamine receptor | HEK293 T-REx D2, calcium flux, EC20 dopamine potentiation | potentiation, % at 10 µM | 340,000 tested, 0.34% active | P14416 | AID 485347;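 active = potentiation over 3 SD above the plate norm, cut at about 30% in these data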; note: 0% is about no effect
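Primary screen. Calcium kinetics in induced HEK293 T-REx D2 cells: compound pre-addition 180 s, EC20 dopamine, 180 s more.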
D2 PAM-2: positive allosteric modulators of human D2 dopamine receptor; DiscoveRx D2 beta-arrestin cells, luminescence, 90 min; 100% = 57 uM dopamine signal; potentiation, % (no concentration beside the values); 360,000 tested, 0.23% active; in the data active = potentiation above about 50%
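PathHunter D2 cells, attached overnight at 37 deg C, received compound in DMSO plus dopamine at EC20 (50 nM final) for 90 min at 37 deg C. Beta-arrestin recruitment was read as luminescence after 1 h with detection reagent at ambient temperature.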
An asterisk follows results filed as active; · = no result shown; ! = a repeat was not active.

SMILES | D2 antagonist | D2 ag-1 | D2 ag-2 | D2 PAM-1 | D2 PAM-2
COc1ccc(CCNC(=O)c2ccc3nc(-c4ccco4)c(-c4ccco4)nc3c2)cc1OC | -6 | 6 | 9 | 10 | 61*
Cc1cccc(CCNC(=O)c2cnc3c(C)cccn3c2=O)c1 | · | 0 | · | 9 | ·
CCOc1ccccc1NC(=O)CSc1ccc([N+](=O)[O-])cc1 | 41* | 0 | -3 | -14 | -5
CCOC(=O)c1sc2nc(CSc3ccccc3)nc(N3CCCN(C)CC3)c2c1C | 53* | 0 | -1 | -27 | -1
O=C(CCCn1c(=O)c2sccc2n(Cc2ccc(F)cc2Cl)c1=O)NCc1ccc2c(c1)OCO2 | · | · | · | 12 | ·
COc1cc(C(=O)OCCn2c(=O)c3c(ncn3CCN(C)C)n(C)c2=O)cc(OC)c1OC | 34* | -2 | -2 | 5 | -11
O=[N+]([O-])c1cccc(-c2nnc(C34CC5CC(CC(C5)C3)C4)o2)c1 | -7 | 0 | -3 | -6 | -6
CC(C)c1nnc(NC(=O)CCC(=O)Nc2ccc(Cl)cc2)s1 | 41* | 0 | -2 | -27 | -37
COc1ccccc1C(C)NCC(=O)NCc1ccc(C)cc1 (stereo not given) | 37* | 0 | 1 | -28 | -16
Cc1nc2sc(C(N)=O)c(N)c2c(-c2ccc(Br)cc2)c1C(=O)Nc1ccc(Cl)cc1 | · | 0 | · | 4 | ·
Cc1ccc(NC(=O)Cc2ccc(NC(=O)N3CCCCc4ccccc43)cc2)cc1Cl | · | · | · | -1 | ·
COc1ccc(NC(=O)CN2C(=O)c3ccccc3S2(=O)=O)cc1OC | -14 | 0 | 0 | 33* | 2
CN(C)c1ccc(NC(=O)c2cccc(N3C(=O)C4C5C=CC(C5)C4C3=O)c2)cc1 (stereo not given) | 36* | 1 | 1 | 18 | 4
CCOC(=O)c1cc2c(=O)n3ccccc3nc2n(CCCOC)c1=NC(=O)C(C)(C)C | -6 | 32* | -4 | -8 | -9
O=C(COC(=O)/C=C/c1ccco1)NCc1ccc(Cl)cc1Cl | · | · | 8 | · | 0
O=C(N/N=C\c1cn[nH]c1-c1ccccc1)c1ccc([N+](=O)[O-])cc1 | 58* | -1 | 3 | -23 | -16
CCCNC(=O)c1ccc(OC)cc1OC | 5 | 0 | -5 | 2 | -5
Cc1cc2c(N=O)c(NO)ccc2[nH]1 | · | · | 15 | · | 63*
CC1CCN(CCOc2ccccc2-c2ccccc2)CC1 | 75* | 0 | -5 | -15 | -14
CC1CCN(CCCNC(=O)COc2cc(=O)n(C)c3ccccc23)CC1 | 34* | 1 | -1 | -17 | -10
Cc1ccc(S(=O)(=O)Nc2cc3c(C(=O)Nc4ccccc4)c(C)oc3c3ccccc23)cc1 | 0 | 1 | 13 | -3 | 84*
Cc1ccc(-n2c(=O)c3c(c4cc(C)ccc4n3C)n(CC(=O)Nc3ccc(F)cc3)c2=O)cc1 | · | -1 | · | 14 | ·
CC[C@H](C)[C@H](NC(N)=O)C(=O)NCCc1ccc(OC)cc1 | 11 | 0 | -3 | -5 | -3
CSc1ccccc1C(=O)NCC1CCCO1 (stereo not given) | 2 | 0 | 0 | 2 | -3
CC(NC(=O)c1ccccc1Cl)c1nnc(SCC(=O)Nc2ccc(C(=O)O)cc2)n1C (stereo not given) | 30* | -1 | 0 | -2 | -3
SMILES | D2 antagonist | D2 ag-1 | D2 ag-2 | D2 PAM-1 | D2 PAM-2
CCOC(=O)Cn1c(C)c(Br)c(=O)c2cccc(C)c21 | 31* | 0 | -3 | -11 | -27
CCCN1CCN(c2ncc3c(n2)CCN(Cc2ccc(OC)c(OC)c2OC)C3)CC1 | · | -1 | · | 1 | ·
CC(C)(C)c1ccccc1OCCOCCN1CCCCCC1 | 31* | 0 | 3 | -27 | -10
CSc1cccc(NC(=O)/C=C/c2ccc(Cl)cc2)c1 | 70* | 1 | -1 | -21 | -9
COc1ccc(NC(=O)c2cc3c(=O)n(Cc4cccnc4)ccc3nc2C)c(OC)c1 | · | 0 | · | -5 | ·
COc1ccc(CC(=O)N2CCc3cc(OC)c(OC)cc3C2COc2cc(C)cc(C)c2)cc1OC (stereo not given) | · | 0 | · | 12 | ·
Oc1c(C(c2ccc(Cl)cc2Cl)N2CCN(Cc3ccccc3)CC2)sc2nc(-c3ccco3)nn12 (stereo not given) | · | 1 | · | -2 | ·
Cc1ccc(C(=O)c2sc(Nc3ccccc3)c(S(=O)(=O)c3ccccc3)c2N)c(C)c1 | · | · | · | 17 | ·
CCc1ccc(NC(=S)NC2CCN(Cc3ccccc3)CC2)cc1 | 98* | 4 | -3 | -25 | -28
CCNC(=O)COC(=O)CCC(=O)c1cccs1 | 51* | -2 | 1 | -6 | -4
O=C(NC1CCCC1)C(c1ccc(Cl)cc1)N1CCOCC1 (stereo not given) | 32* | -1 | -6 | -3 | -6
COC(=O)c1ccc(NC(=O)CSCc2ccccc2)cc1 | 0 | -3 | -3 | 5 | 0
CCOC(=O)c1c(NC(C)=O)c2c3c(sc2n1Cc1cccc(Cl)c1)CCCC3 | · | 0 | · | 5 | ·
Cc1cccnc1NC(=O)CCc1c[nH]c2ccccc12 | 31* | 0 | 1 | 5 | 1
CCn1c(=O)cc(OCC(=O)NCCCN2CC(C)CC(C)C2)c2ccccc21 (stereo not given) | 58* | 0 | -2 | -18 | -26
Cc1ccccc1C(=O)Nc1cccc(-c2nc3cccnc3s2)c1 | · | 2 | · | 0 | ·
O=C(Cn1ncc2c1-c1ccccc1OC2)N1CCN(c2ccccc2)CC1 | · | -1 | · | 4 | ·
c1ccc(-c2cnc(SCCN3CCOCC3)n2CC2CCCO2)cc1 (stereo not given) | 34* | 0 | 1 | -9 | -16
COC(=O)c1c(CSc2cccc(C)c2)noc1C(=O)NCc1ccco1 | 0 | -2 | -1 | -10 | -23
CCN(CC)S(=O)(=O)c1cccc(NC(=O)COC(=O)c2cc(=O)c3ccccc3o2)c1 | -5 | 1 | -1 | 31* | -14
CCCCN(CCCC)CCNC(=O)Cn1nc(CC)n2c(cc3sc(C)cc32)c1=O | · | 0 | · | -20 | ·
O=C(CSc1nc(=O)[nH]c2c1CCCC2)Nc1ccccc1C(F)(F)F | · | 1 | · | 5 | ·
CCNc1nc(CSc2ccccc2)nc2sc(C)c(C)c12 | 39* | -1 | 2 | 0 | -17
O=C(COc1ccc2ccccc2c1)NC1CC(=O)N(c2ccccc2)C1 (stereo not given) | · | 1 | · | · | ·
COc1cccc(C(=O)N(Cc2nc(-c3ccc(Cl)cc3)no2)C(C)C)c1OC | · | · | · | 4 | ·
Cc1cc(C(=O)OCC(=O)NCc2ccccc2)c2ccccc2n1 | · | · | 7 | · | -22
COc1ccccc1NC(=O)C1CCN(c2cnccn2)CC1 | · | 0 | · | 10 | ·
Cc1cc2cc(CNC(=S)NCc3ccccc3)ccc2n1C | 45* | 1 | 2 | 16 | -3
O=C(CC1C(=O)NCCN1C(=O)Nc1ccccc1)Nc1ccc(F)cc1 (stereo not given) | -1 | 1 | -4 | -2 | -4
COc1ccccc1C(=O)Nc1sc(Nc2ccccc2)nc1C(N)=O | · | 1 | · | -7 | ·
